Reference: PubChem BioAssay (NCI)
“And” between values parts separate entries of the source, which are not always exact repeats. Equal values may be shown once. The panel holds about 83,000 compounds, 20% with a hit somewhere; the sample as a whole holds those more often.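 Single-dose data. Exposure time 48 hours. Values below 10 considered active.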 The source made the active and inactive calls.

Assays:
Assay in all cases: NCI-60 one-dose screen, 48 h (100 = growth as untreated, 0 = no growth, -100 = all killed)
Conditions in all cases: 10 µM unless noted
NCI-H23 lung = test system: NCI-H23 lung
NCI-H226 lung = test system: NCI-H226 lung
NCI-H322M lung = test system: NCI-H322M lung
HOP-62 NSCLC = test system: HOP-62 NSCLC
NCI-H460 lung = test system: NCI-H460 lung
HOP-92 NSCLC = test system: HOP-92 NSCLC
NCI-H522 lung = test system: NCI-H522 lung
A549/ATCC NSCLC = test system: A549/ATCC NSCLC
786-0 renal = test system: 786-0 renal
COLO 205 colon = test system: COLO 205 colon
DU-145 prostate = test system: DU-145 prostate
K-562 leukemia = test system: K-562 leukemia
MALME-3M melanoma = test system: MALME-3M melanoma
MDA-MB-231 breast = test system: MDA-MB-231 breast
RXF 393 renal = test system: RXF 393 renal
SF-268 CNS = test system: SF-268 CNS
SF-295 CNS = test system: SF-295 CNS
SF-539 CNS = test system: SF-539 CNS
UACC-257 melanoma = test system: UACC-257 melanoma
M14 melanoma = test system: M14 melanoma

Measured: growth

NC1=CC(=O)c2ccccc2C1=O
inactive: NCI-H23 lung 40.2% | NCI-H226 lung 91.7% | NCI-H322M lung 97% | HOP-62 NSCLC 80.9% | NCI-H460 lung 89.8% | HOP-92 NSCLC 91.4% | NCI-H522 lung 89.4% | A549/ATCC NSCLC 75.9% | 786-0 renal 105% | COLO 205 colon 104% | DU-145 prostate 63.8% | K-562 leukemia 92.6% | MALME-3M melanoma 38.8% | MDA-MB-231 breast 82.1% | RXF 393 renal 100% | SF-268 CNS 95.6% | SF-295 CNS 69% | SF-539 CNS 106% | UACC-257 melanoma 69% | M14 melanoma 83%

C=CCOc1ccc(N=NC(C#N)C#N)cc1
inactive: NCI-H23 lung 75.7% | NCI-H226 lung 84.5% | NCI-H322M lung 93% | HOP-62 NSCLC 52.3% | NCI-H460 lung 104% | A549/ATCC NSCLC 86.3% | 786-0 renal 78.8% | COLO 205 colon 22.1% | DU-145 prostate 77.8% | K-562 leukemia 38.2% | MDA-MB-231 breast 69.7% | RXF 393 renal 51.1% | SF-268 CNS 102% | SF-295 CNS 92.7% | SF-539 CNS 87% | UACC-257 melanoma 42.1% | M14 melanoma 66.4%
active: HOP-92 NSCLC -13.1% | NCI-H522 lung -12.9% | MALME-3M melanoma 3.69%

CC1SC(=S)N(c2ccc(Cl)cc2)C1=O (stereo not drawn)
inactive: NCI-H23 lung 104% and 92.2% | NCI-H226 lung 92.9% and 97.2% | NCI-H322M lung 89.5% and 89.8% | HOP-62 NSCLC 92.4% and 92.7% | NCI-H460 lung 100% and 108% | HOP-92 NSCLC 77.6% | NCI-H522 lung 89.8% | A549/ATCC NSCLC 93.8% and 95.7% | 786-0 renal 91.5% and 93.1% | COLO 205 colon 124% and 107% | DU-145 prostate 104% and 96.3% | K-562 leukemia 84.1% and 78.8% | MALME-3M melanoma 104% and 108% | MDA-MB-231 breast 99.6% and 86.4% | RXF 393 renal 116% | SF-268 CNS 109% and 84.1% | SF-295 CNS 96% and 98.8% | SF-539 CNS 98.5% and 70.7% | UACC-257 melanoma 97.9% | M14 melanoma 111% and 105%

O=C(/C=C\c1cc(Br)ccc1O)/C=C/c1cc(Br)ccc1O
active: NCI-H23 lung -11.9% | NCI-H226 lung -64.8% | NCI-H322M lung 6.71% | HOP-62 NSCLC -57.3% | NCI-H460 lung -34.9% | HOP-92 NSCLC -40.1% | NCI-H522 lung -62.9% | A549/ATCC NSCLC -8.66% | 786-0 renal -68% | COLO 205 colon -70.6% | DU-145 prostate 2.79% | K-562 leukemia 5.64% | MALME-3M melanoma -5.41% | MDA-MB-231 breast 0.442% | RXF 393 renal -49.4% | SF-268 CNS -17.9% | SF-295 CNS -1.61% | SF-539 CNS -49.1% | UACC-257 melanoma -16.7% | M14 melanoma -51.7%

Oc1c(Cl)cc(Cl)c2cccnc12
inactive: NCI-H23 lung 64.6% and 49.1% | NCI-H226 lung 81% and 71.6% | NCI-H322M lung 63.2% and 72.1% | HOP-62 NSCLC 49.7% and 71.2% | NCI-H460 lung 24.7% and 27.4% | HOP-92 NSCLC 49.7% | NCI-H522 lung 65.2% and 71.8% | A549/ATCC NSCLC 30.6% | 786-0 renal 69.1% and 74% | COLO 205 colon 99.9% and 85.2% | DU-145 prostate 85.5% and 71.2% | K-562 leukemia 24.4% and 29% | MALME-3M melanoma 74.1% and 91.3% | MDA-MB-231 breast 95.1% and 48.3% | RXF 393 renal 67.1% | SF-268 CNS 66.4% and 54% | SF-295 CNS 30.3% and 12.3% | SF-539 CNS 68.7% and 34.3% | UACC-257 melanoma 82.4% | M14 melanoma 63.7% and 53%

O=C1N[C@H]2[C@H](CS[C@H]2CCCCC(=O)N(CCP(c2ccccc2)c2ccccc2)CCP(c2ccccc2)c2ccccc2)N1
inactive: NCI-H23 lung 67.8% | NCI-H226 lung 89.5% | NCI-H322M lung 79.2% | HOP-62 NSCLC 80.3% | NCI-H460 lung 41.3% | HOP-92 NSCLC 56.1% | NCI-H522 lung 57.6% | A549/ATCC NSCLC 76.6% | 786-0 renal 82.8% | COLO 205 colon 29.9% | DU-145 prostate 95.6% | K-562 leukemia 69.3% | MALME-3M melanoma 91.7% | MDA-MB-231 breast 80.9% | RXF 393 renal 96.5% | SF-268 CNS 88.8% | SF-295 CNS 83.6% | SF-539 CNS 99.5% | UACC-257 melanoma 79.6% | M14 melanoma 97.3%

Cc1ccc2nc(-[n+]3cc4ccccc4cc3C)ccc2c1
active: HOP-92 NSCLC 5.49% | COLO 205 colon -11.8%
inactive: NCI-H23 lung 19.1% | NCI-H226 lung 53.7% | NCI-H322M lung 85.2% | HOP-62 NSCLC 37.1% | NCI-H460 lung 29.5% | NCI-H522 lung 26.2% | A549/ATCC NSCLC 43.1% | 786-0 renal 81.2% | DU-145 prostate 53.6% | K-562 leukemia 39.1% | MALME-3M melanoma 44.2% | MDA-MB-231 breast 54.8% | RXF 393 renal 91.2% | SF-268 CNS 39.5% | SF-295 CNS 33.3% | SF-539 CNS 43.8% | UACC-257 melanoma 11.4% | M14 melanoma 43.1%

Cc1ccc(C(=Nc2ccccc2)N=P(c2ccccc2)(c2ccccc2)c2ccccc2)cc1
inactive: K-562 leukemia 15.6%
active: NCI-H23 lung -24.5% | NCI-H226 lung -46.2% | NCI-H322M lung -29.4% | HOP-62 NSCLC -90.2% | NCI-H460 lung -75.2% | HOP-92 NSCLC -43.1% | NCI-H522 lung -55.8% | A549/ATCC NSCLC 6.89% | 786-0 renal -55% | COLO 205 colon -87.8% | DU-145 prostate -0.576% | MALME-3M melanoma -67.8% | MDA-MB-231 breast -41% | RXF 393 renal -23.3% | SF-268 CNS -0.449% | SF-295 CNS -93.4% | SF-539 CNS -42.9% | UACC-257 melanoma -17.3% | M14 melanoma -79%

CC1OC2CC(=O)OC2C2=C1C(=O)c1c(O)cccc1C2=O (stereo not drawn)
active: NCI-H23 lung -89.9% | NCI-H226 lung -80% | NCI-H322M lung -29.1% | HOP-62 NSCLC -88.2% | NCI-H460 lung -0.634% | HOP-92 NSCLC -92% | NCI-H522 lung -89.1% | A549/ATCC NSCLC 2.68% | 786-0 renal -87.9% | COLO 205 colon -87.2% | DU-145 prostate -98.3% | K-562 leukemia -7.94% | MALME-3M melanoma -77.4% | MDA-MB-231 breast -65.9% | RXF 393 renal -96.4% | SF-268 CNS -92.9% | SF-295 CNS -8.69% | SF-539 CNS -89.5% | UACC-257 melanoma -78.5% | M14 melanoma -87.7%

CN(C)c1ccc(/C=N/N=C(\C#N)[S][Sn]([Cl])([c]2ccccc2)[c]2ccccc2)cc1
inactive: NCI-H23 lung 28.6% | NCI-H322M lung 84.1% | HOP-62 NSCLC 84.5% | NCI-H460 lung 84.3% | A549/ATCC NSCLC 78.3% | 786-0 renal 10.8% | SF-268 CNS 42.9% | SF-295 CNS 107% | UACC-257 melanoma 21.3%
active: NCI-H226 lung -69.4% | HOP-92 NSCLC -15.6% | NCI-H522 lung -81.4% | COLO 205 colon -51.6% | DU-145 prostate 5.62% | K-562 leukemia 3.13% | MALME-3M melanoma -50.8% | MDA-MB-231 breast -12.7% | RXF 393 renal -86.3% | SF-539 CNS -16.3% | M14 melanoma 4.46%

Nc1ccc(SSc2ccc(N)cc2)cc1
inactive: NCI-H23 lung 89.9% | NCI-H226 lung 103% | NCI-H322M lung 92.5% | HOP-62 NSCLC 114% | NCI-H460 lung 100% | HOP-92 NSCLC 103% | NCI-H522 lung 84.1% | A549/ATCC NSCLC 77.7% | 786-0 renal 100% | COLO 205 colon 106% | DU-145 prostate 111% | MALME-3M melanoma 104% | MDA-MB-231 breast 82.4% | RXF 393 renal 108% | SF-268 CNS 106% | SF-295 CNS 82.6% | SF-539 CNS 106% | UACC-257 melanoma 86.1% | M14 melanoma 97.7%

COc1cc(/C=C/C(C)=O)ccc1O
inactive: NCI-H23 lung 96.6% and 94.1% | NCI-H226 lung 95.3% and 111% | NCI-H322M lung 88.4% and 115% | HOP-62 NSCLC 94.2% and 111% | NCI-H460 lung 102% and 110% | HOP-92 NSCLC 73.3% | A549/ATCC NSCLC 98.1% and 100% | 786-0 renal 121% and 114% | COLO 205 colon 97.5% and 120% | DU-145 prostate 105% and 101% | K-562 leukemia 105% and 98.2% | MALME-3M melanoma 90.6% and 137% | MDA-MB-231 breast 96.4% and 111% | RXF 393 renal 100% and 121% | SF-268 CNS 90.3% and 99% | SF-295 CNS 107% and 114% | SF-539 CNS 86.1% and 93.9% | UACC-257 melanoma 106% and 109% | M14 melanoma 99.7% and 101%

O=C(Nc1ccc(F)cc1)ON=C1CCCCC1
inactive: NCI-H23 lung 110% [100 µM] | NCI-H226 lung 96.9% [100 µM] | NCI-H322M lung 101% [100 µM] | HOP-62 NSCLC 112% [100 µM] | NCI-H460 lung 104% [100 µM] | HOP-92 NSCLC 108% [100 µM] | NCI-H522 lung 93.3% [100 µM] | A549/ATCC NSCLC 94.1% [100 µM] | 786-0 renal 87.6% [100 µM] | COLO 205 colon 125% [100 µM] | DU-145 prostate 106% [100 µM] | K-562 leukemia 79.6% [100 µM] | MALME-3M melanoma 108% [100 µM] | MDA-MB-231 breast 101% [100 µM] | RXF 393 renal 102% [100 µM] | SF-268 CNS 96.3% [100 µM] | SF-295 CNS 100% [100 µM] | SF-539 CNS 93.5% [100 µM] | UACC-257 melanoma 98.8% [100 µM] | M14 melanoma 111% [100 µM]
